The source of these data is PubChem BioAssay (NCI).

Molecules are shown by their SMILES. Compounds without any hit were thinned out: in the full panel of roughly 83,000, 20% have a hit.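 Plates (96-well) were seeded with cells, treated with compound at one concentration, and incubated for 48 hours before percent growth was determined.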 Values without a mark were called inactive. The source made the active and inactive calls. The calls were made as follows: active = growth percent below 10; inactive = the rest.

Among the test systems are SR leukemia; RPMI-8226 leukemia; OVCAR-8 ovarian; OVCAR-5 ovarian; OVCAR-4 ovarian; SK-OV-3 ovarian; IGROV1 ovarian; OVCAR-3 ovarian; HS 578T breast; NCI/ADR-RES ovarian; T-47D breast; MDA-MB-435 melanoma; SW-620 colon; MCF7 breast; HCT-116 colon; HCC-2998 colon; KM12 colon; BT-549 breast.
Experiment in all cases: NCI-60 one-dose screen, 48 h (100 = growth as untreated, 0 = no growth, -100 = all killed)
Details in all cases: 10 µM unless noted

Take `CN1C(=O)N(C)C2C1NN=c1s/c(=C\c3ccccc3F)c(=O)n12` (stereo unspecified): the growth is 18.2% in the experiment with SR leukemia; 20.7% in the experiment with RPMI-8226 leukemia; 10.1% with OVCAR-8 ovarian; 25.6% with OVCAR-5 ovarian; 49% in the experiment with OVCAR-4 ovarian; 33.8% in the experiment on SK-OV-3 ovarian. For the same compound, the growth in the experiment on IGROV1 ovarian is 20.8%; in the experiment on OVCAR-3 ovarian it was -3.72% (active); in the experiment on HS 578T breast, 7.57% (active); in the experiment with NCI/ADR-RES ovarian, -13.1% (active); with T-47D breast it was 52.6%; with MDA-MB-435 melanoma, -40.2% (active). The growth was 18.8% in the experiment on SW-620 colon; 18.6% in the experiment on MCF7 breast; 14% in the experiment with HCT-116 colon; 5.08% (active) with HCC-2998 colon; 17.4% in the experiment on KM12 colon.

Take `C=C(C)[C@@H]1CC[C@]2(C#N)CC[C@]3(C)[C@H](CC[C@@H]4[C@@]5(C)CCCNC(C)(C)[C@@H]5CC[C@]43C)[C@@H]12`: the growth was -26% (active) in the experiment with SR leukemia; -18.6% (active) with RPMI-8226 leukemia; 82.7% with OVCAR-8 ovarian; 88.6% with OVCAR-5 ovarian; 72.4% in the experiment with OVCAR-4 ovarian; 118% with SK-OV-3 ovarian. Further, the growth in the experiment with IGROV1 ovarian was 46.4%; with OVCAR-3 ovarian it was 70.1%; with HS 578T breast, 91.8%; in the experiment on NCI/ADR-RES ovarian it was 88.3%; in the experiment with T-47D breast, 78.8%; in the experiment on BT-549 breast it was 96.1%. For the same compound, the growth with MDA-MB-435 melanoma was 44.2%; with SW-620 colon, 2.83% (active); in the experiment with HCT-116 colon, 41.6%; in the experiment with HCC-2998 colon it was -40.2% (active); with KM12 colon it was 41%.

Regarding `COc1ccc(/C=N\NC(=O)c2ccc3nc(-c4ccc(Cl)cc4)[nH]c3c2)cc1`, the growth in the experiment on SR leukemia is 0.647% (active); in the experiment with RPMI-8226 leukemia, 59.2%; in the experiment on OVCAR-8 ovarian, 31.3%; in the experiment on OVCAR-5 ovarian it was 77.3%; in the experiment with OVCAR-4 ovarian, -30.6% (active); in the experiment on SK-OV-3 ovarian it was 72.3%. Besides, the growth is 14.6% in the experiment with IGROV1 ovarian; 20.1% in the experiment on OVCAR-3 ovarian; 32.3% in the experiment on HS 578T breast; 73.6% in the experiment on NCI/ADR-RES ovarian; 56.9% in the experiment on BT-549 breast; 68.5% with MDA-MB-435 melanoma. The growth in the experiment with SW-620 colon is 24.4%; with MCF7 breast, 16.7%; with HCT-116 colon, 19%; in the experiment on HCC-2998 colon, 51.1%; in the experiment on KM12 colon, 17.3%.

`O=C(NCCN1CCOCC1)c1cncnc1Nc1ccc2c(ccn2Cc2ccccn2)c1`: the growth is 111% in the experiment with SR leukemia; 106% with RPMI-8226 leukemia; 102% in the experiment with OVCAR-8 ovarian; 100% in the experiment on OVCAR-5 ovarian; 106% in the experiment with OVCAR-4 ovarian; 95.4% in the experiment on SK-OV-3 ovarian. In addition, the growth in the experiment with IGROV1 ovarian was 106%; in the experiment on OVCAR-3 ovarian it was 113%; with HS 578T breast it was 103%; in the experiment with NCI/ADR-RES ovarian, 104%; in the experiment with T-47D breast it was 98.3%; in the experiment on MDA-MB-435 melanoma, 99.9%. The growth in the experiment on SW-620 colon is 98%; with MCF7 breast, 97.8%; with HCT-116 colon, 105%; in the experiment with HCC-2998 colon it was 100%; in the experiment on KM12 colon, 107%.

With `CC/C(=C(/c1ccc(Cl)cc1)c1ccc(OCCCN(C)C)cc1)c1ccc(OC)cc1`, the growth was -40.6% (active) in the experiment with SR leukemia; -41.3% (active) with RPMI-8226 leukemia; 74.3% in the experiment on OVCAR-8 ovarian; 73.5% with OVCAR-5 ovarian; 86.6% with OVCAR-4 ovarian; 102% in the experiment with SK-OV-3 ovarian. Further, the growth in the experiment on IGROV1 ovarian was 63.4%; in the experiment on OVCAR-3 ovarian it was 68.8%; in the experiment with HS 578T breast, 84.8%; in the experiment with NCI/ADR-RES ovarian, 82.9%; in the experiment on BT-549 breast it was 86.1%; in the experiment on MDA-MB-435 melanoma it was 64.7%. The growth is 4.55% (active) in the experiment with SW-620 colon; 9.13% (active) in the experiment on MCF7 breast; 46.6% in the experiment with HCT-116 colon; 16.8% in the experiment on HCC-2998 colon; 31.7% with KM12 colon.

Consider `Cn1cc(-c2nc(-c3c[nH]c4ccncc34)cs2)c2cc(F)ccc21`, for which the growth with SR leukemia is -36.8% (active); in the experiment with RPMI-8226 leukemia, -36.5% (active); in the experiment on OVCAR-8 ovarian it was -60.1% (active); in the experiment on OVCAR-5 ovarian it was -91.1% (active); with OVCAR-4 ovarian it was -54.4% (active); in the experiment with SK-OV-3 ovarian, 62.1%. Moreover, the growth in the experiment on IGROV1 ovarian was -87.2% (active); in the experiment with OVCAR-3 ovarian, -94.7% (active); in the experiment on HS 578T breast, -44.9% (active); in the experiment with NCI/ADR-RES ovarian, -73.7% (active); with BT-549 breast, 69.6%; with MDA-MB-435 melanoma, -91% (active). The growth in the experiment on SW-620 colon is -65.7% (active); with MCF7 breast it was -71.5% (active); with HCT-116 colon it was -95.4% (active); in the experiment with HCC-2998 colon, -80.6% (active); in the experiment with KM12 colon it was -95.1% (active).

Take `COc1cccc(C2C(C#N)=C(N)Oc3c2ccc2ccccc32)c1` (stereo unspecified): the growth with SR leukemia was 18.1%; in the experiment on RPMI-8226 leukemia, 20.7%; with OVCAR-8 ovarian it was 21.4%; in the experiment on OVCAR-5 ovarian, 40.5%; with OVCAR-4 ovarian it was 66.2%; in the experiment with SK-OV-3 ovarian, 40.1%. The growth in the experiment on IGROV1 ovarian is 18.3%; in the experiment on OVCAR-3 ovarian, -8.8% (active); in the experiment on HS 578T breast it was 52.1%; in the experiment on NCI/ADR-RES ovarian, 6.19% (active); in the experiment on T-47D breast, 69.5%; in the experiment with MDA-MB-435 melanoma, 6.77% (active). For the same compound, the growth in the experiment on SW-620 colon was 30.3%; in the experiment on MCF7 breast, 10.8%; in the experiment on HCT-116 colon, 5.1% (active); with HCC-2998 colon, 23.6%; in the experiment on KM12 colon, 11.9%.

On to `CCOC(=O)C1=CCC(n2cc(F)c(=O)[nH]c2=O)O1` (stereo unspecified), for which the growth with SR leukemia was 99.8%; in the experiment on RPMI-8226 leukemia it was 105%; with OVCAR-8 ovarian it was 97%; in the experiment with OVCAR-5 ovarian, 119%; with OVCAR-4 ovarian it was 130%; in the experiment with SK-OV-3 ovarian, 121%. Moreover, the growth was 126% in the experiment with IGROV1 ovarian; 92.5% in the experiment with OVCAR-3 ovarian; 116% in the experiment on HS 578T breast; 106% with NCI/ADR-RES ovarian; 107% with BT-549 breast; 110% in the experiment with MDA-MB-435 melanoma. Moreover, the growth was 89.9% in the experiment on SW-620 colon; 93.1% in the experiment with MCF7 breast; 96.7% in the experiment on HCT-116 colon; 103% with HCC-2998 colon; 88.3% in the experiment on KM12 colon.
